# Screens as filed in PubChem.
# Rows were chosen to be rich in hits. Some 11% of all compounds tested hit in one or more screens of this group.
# NPSR antag: qHTS Assay for Antagonists of the Neuropeptide S Receptor: cAMP Signal Transduction; CHO-NPSR cells, cAMP TR-FRET, antagonist mode; Potency, µM (titrated, usually from 38.3 µM), without a hit: top-dose activity change, negative = inhibition, actives largely listed as inhibitors; 220,000 compounds, 1% hits; note: potency is the fitted concentration of half-maximal effect; nearly all actives have a fitted effect of over 50% in size
# Target sequence (Q6W5P4 whole entry, looked up): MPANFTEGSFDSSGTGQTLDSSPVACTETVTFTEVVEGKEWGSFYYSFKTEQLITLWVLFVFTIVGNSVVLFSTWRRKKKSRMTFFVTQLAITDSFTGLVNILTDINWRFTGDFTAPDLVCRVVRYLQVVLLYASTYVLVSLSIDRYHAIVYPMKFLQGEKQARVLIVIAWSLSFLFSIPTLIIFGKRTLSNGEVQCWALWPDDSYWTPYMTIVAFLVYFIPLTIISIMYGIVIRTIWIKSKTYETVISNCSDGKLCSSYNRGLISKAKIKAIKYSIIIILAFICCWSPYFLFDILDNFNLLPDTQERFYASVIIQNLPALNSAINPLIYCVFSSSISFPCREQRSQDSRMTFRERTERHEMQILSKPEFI
# HPGD block: qHTS Assay for Inhibitors of HPGD (15-Hydroxyprostaglandin Dehydrogenase). purified HPGD, NADH fluorescence kinetic, PGE2 substrate. Potency, µM, inactives show at the top dose activity change, negative = inhibition, hits mostly inhibitors. 150,000 compounds, 4.3% hits. AID 894, 2007; active = well fitted inhibition curve with a large enough effect, not every such curve was filed as active; inconclusive = small, poorly fitted or top-dose-only effect, or another doubt; inactive = no such curve, though single readings can be large or run the other way; note: potency is the fitted concentration of half-maximal effect
#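 20 nM HPGD preincubated 15 min at room temperature with compound in 50 mM Tris-HCl pH 8, 0.01% Tween 20. Started with 1 mM NAD+ and 30 uM prostaglandin E2; NADH fluorescence (360/450 nm) read 5 times over 30-s intervals, last minus first.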
# IMPase Li inh: qHTS Assay for Identifying the Cell-Membrane Permeable IMPase Inhibitors: Potentiation with Lithium | CHO-M1 cells, IP1 TR-FRET (IP-One), carbachol + lithium | Potency, µM (series often up to 59.4 µM), for the others: at the top dose activity, negative = IMPase inhibition, usual class: inhibitors | 210,000 compounds, 0.35% hits;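 note: IP1 builds up when IMPase is blocked and the TR-FRET signal falls; potency is the fitted concentration of half-maximal effect; plate controls were basal vehicle for no effect and high inhibitor control for full effect; nearly all actives have a fitted effect of over 50% in size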
#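 Concentration–response in CHO-M1 cells, lithium-potentiated; 30 min at 37C. IP1 detected by competitive TR-FRET after 10 min lysis at RT. Hill-fitted AC50.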
# PNC assembly inh: High Content Assay for Compounds that inhibit the Assembly of the Perinucleolar Compartment; PC3M PTB-GFP, PNC prevalence imaging, 16 h; hits give low values; activity change (PNC), negative = inhibition, % at 10 µM; 140,000 compounds, 3.1% hits;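 active = readout at or below -70, meaning at least 70% loss of cells showing the perinucleolar compartment, a nuclear body marking cancer cells; inconclusive = readout between -30 and a set limit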;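 note: plate controls were DMSO wells for no effect and camptothecin positive control wells for full effect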
#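 Compounds are pinned in duplicate onto adhered PC3M cells stably expressing GFP-tagged PTB and incubated 16 h at 37 C. Cells are then fixed, nuclei stained with Hoechst, and PNC-positive cells counted.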
# ALDH1A1 inh: qHTS Assay for Inhibitors of Aldehyde Dehydrogenase 1 (ALDH1A1); Potency, µM (doses to about 75.3 µM), inactives show at the top dose activity, negative = inhibition, hits mostly inhibitors; Purified ALDH1A1, NADH fluorescence, propionaldehyde substrate; Aldehyde dehydrogenase 1A1 (Homo sapiens), P00352; 220,000 compounds, 7.3% hits; active = well fitted inhibition curve with a large enough effect, not every such curve was filed as active; inconclusive = small, poorly fitted or top-dose-only effect, or another doubt; inactive = no such curve, though single readings can be large or run the other way;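 note: potency is the fitted concentration of half-maximal effect; plate controls were no enzyme wells and a reference inhibitor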
# IMPase cell inh: qHTS Assay for Identifying the Cell-Membrane Permeable IMPase Inhibitors; Inositol monophosphatase 1 (Rattus norvegicus), P97697; CHO-M1 cells, IP1 accumulation, HTRF TR-FRET ratio; inhibition (IP1 accumulation), % at 46.1 µM; 120,000 tested, under 10 active; active = well fitted curve in the direction sought with a large enough effect in the signal ratio, not every such curve was filed as active; inconclusive = small, poorly fitted or top-dose-only effect, or a change in a side signal; inactive = no such curve, though single readings can be large or run the other way; the % refers to the signal ratio;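 note: cells stimulated with carbachol in lithium chloride buffer; plate controls were DMSO basal wells for no effect and reference inhibitor wells for full effect; higher means more IMPase inhibition seen as more IP1 and lower FRET ratio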
#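 Measured: the HTRF emission ratio (665/620 nm) plus the 620 nm donor channel, each fitted to the Hill equation to give AC50. Cells were CHO-M1 given compounds up to 46 uM and a 30 min carbachol stimulation at 37C.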
# The depositor's hits bear a star; ? = inconclusive; · = no result shown; [ ] = dose if it differs, or a comment. Unless noted, calls come from the whole dose curve; as a rule, active = well fitted curve in the direction sought with a large enough effect; inconclusive = small, poorly fitted or top-dose-only effect, or another doubt; inactive = no such curve, though single readings can be large; an effect the other way counts as inactive or inconclusive. Unless noted, % is set by controls: 0 for no effect and ±100 for the full control effect.
SMILES,NPSR antag,HPGD block,IMPase Li inh,PNC assembly inh,ALDH1A1 inh,IMPase cell inh
Cc1cc(C(=O)CN2CCC(C)CC2)c(C)n1-c1ccccc1F,23%,-18%,11%,-16,-12%,7
COc1ccc(/C=C/C(=O)N(CC(C)C)CC(C)C)cc1Br,-24%[46.1 µM],-6%,12%,-7,?,14
Cc1ccc(C(=O)Nc2ccc3c(c2)CCC3)o1,-24%[46.1 µM],22µM*,38%[38.3 µM],25,18µM*,?
CC[C@]12CCCN3CCc4c(n(c5ccccc45)C(=O)C1)[C@H]32,·,4%,13%,·,7%,0
S=c1[nH]nc(-c2cccc(Cl)c2)n1/N=C/c1ccc(-c2ccccc2Br)o1,9%[7.67 µM],·,·,·,·,·
CCCCCOc1ccc(/C=c2\sc3nc(=O)c(-c4ccccc4)nn3c2=O)cc1OC,-16%,-16%,-2%,20,11µM*,-6
Cc1cccc(/C=C2/SC(=O)N(Cc3ccccc3Cl)C2=O)n1,-14%[46.1 µM],-13%,9%[38.3 µM],22,3.2µM*,2
COc1ccc(C(=O)Nc2ccc(N3CCCC3)cc2)cc1,-3%[46.1 µM],-9%,16%[38.3 µM],5,?,10
CSc1ccc(C(=O)C2CCCN(C(=O)c3csc(C(C)=O)c3)C2)cc1 (stereo not given),1%,·,15%,·,2µM*,·
CC(=O)NC(C)c1nc2ccccc2n1C(C)C (stereo not given),3%,-15%,4%,-119*,6%,2
COc1ccc(NCc2cc3cc(OC)ccc3[nH]c2=O)cc1,-27%[46.1 µM],-17%,20%[38.3 µM],-22,8.9µM*,3
O=C(Oc1csc(=S)n1C(=O)c1ccccc1)c1ccccc1,-14%[46.1 µM],4.5µM*,32%[38.3 µM],5,3.2µM*,11
O=C(O)COc1ccc2c(-c3ccccc3)cc(=O)oc2c1,-10%[46.1 µM],18µM*,18%[38.3 µM],?,?,6
S=c1[nH]nc(C2CC2c2ccc(Cl)cc2)n1-c1ccc(Cl)cc1 (stereo not given),-30%,5µM*,-3%,-16,0%,·
N#CC1=C(N)SC(N)=C(C#N)C1c1c(Cl)cccc1Cl,2%[46.1 µM],?,?,?,22µM*,-21
COc1cccc(-c2nc(CS(=O)(=O)CC(=O)Nc3c(C)cccc3C)c(C)o2)c1,-23%[46.1 µM],-6%,23%[38.3 µM],-12,12%,0
CCCCOc1ccc(C(=O)Nc2ccncc2)cc1,4%[46.1 µM],-1%,9%[38.3 µM],-118*,-6%,2
CC(=O)c1cccc(NC(=S)NNC(=O)c2ccc(C)c([N+](=O)[O-])c2)c1,-10%,·,-4%,·,?,·
CCc1ccc(NC(=O)c2cc(C(C)C)on2)cc1,-16%[46.1 µM],-24%,14%[38.3 µM],11,?,15
CNS(=O)(=O)c1cc(-c2nnc(Nc3cc(C)ccc3C)c3ccccc23)ccc1C,·,·,·,·,·,7
Cc1cc(/C=C(\C#N)C(=O)Nc2ccccc2)c(C)n1-c1ccc(C(=O)O)cc1,59%,·,·,·,1µM*,·
CCOC(=O)N1CCN(S(=O)(=O)c2ccc(C(=O)Nc3nnc(C)o3)cc2)CC1,2%,-8%,-11%,18,4%,·
OC(COc1ccccc1)CN1CCOCC1 (stereo not given),-8%[46.1 µM],-14%,1%,-100*,10%,13
O=C(c1ccco1)N1CCN(C(=O)c2cccc3c2C(=O)N(C2CCCCC2)C3)CC1,2%,-1%,-6%,-5,10µM*,·
COc1ccc(NC(=O)COC(=O)/C=C/C(=O)OCC(=O)Nc2ccc(OC)c(Cl)c2)cc1Cl,0%,-14%,5%,27,11µM*,·
Cc1cc2c(cc(C(=O)OCC(=O)NCc3cccs3)n2C(C)C)o1,27%[46.1 µM],-21%,16%[38.3 µM],7,19µM*,3
COC(=O)c1ccc(NC(=O)CSCC(=O)OCC(=O)c2ccc(Br)cc2)cc1,-21%[46.1 µM],-30%,14%[38.3 µM],0,22µM*,4
